# PubChem BioAssay (NCATS)
# Where “and” joins values, the source holds several entries; their conditions need not be identical. Equal entries are not always repeated. Results filed as inconclusive are left out. Unmarked numbers belong to inactive results. Calls of active or inactive are those of the source. Calls follow the shape of the dose curve; as a rule, active = well fitted inhibition curve with a large enough effect; inconclusive = small, poorly fitted or top-dose-only effect; inactive = no such curve, though single readings can be large or run the other way.
# Test system: Zika virus NS2B-NS3 protease (linked)
# Test: 384 well plate NINDS AMC confirmatory qHTS for Zika virus inhibitors (AID 1347163); also: nearly all actives have a fitted effect of over 50% in size;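 as to activity change, negative = inhibition: fluorescence of AMC released from Ac-VKTGKR-AMC peptide cleaved by the protease; top concentration of the series differs between compounds; 0% = no-inhibitor control and -100% = no-enzyme control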
# Conditions: Recombinant NS2B-NS3 protease, Ac-VKTGKR-AMC fluorescence; series mostly up to 1 mM; activity change, negative = inhibition: at the top concentration
# How it was run: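 Linked protease 5/30/60 nM final; cpds up to 1 mM final, ~15 min preinc. Substrate Ac-VKTGKR-AMC 30 microM final. RT, dark, 25 min; FI ex 355/em 460; normalized to no-enzyme/no-inhibitor ctrls.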
# Potency is read from the fitted curve at half-maximal effect.
Structure (SMILES),"activity change, negative = inhibition [%]",Potency
CCOC(=O)c1ccc(N2C(=O)c3n[nH]c(-c4cccs4)c3C2c2ccc(C(C)(C)C)cc2)cc1 (stereo not given),-9.7,
O=C(Nc1ccc(C(=O)OCc2cc(=O)n3nc(C4CC4)sc3n2)cc1)c1cccc(Cl)c1,129,
Nc1c(N=Nc2ccc([N+](=O)[O-])cc2)c(S(=O)(=O)O)cc2cc(S(=O)(=O)O)c(/C=C/c3ccccc3)c(O)c12,,79.4 µM (active)
Cc1ccc(Nc2nnc(-c3ccc(C)c(S(=O)(=O)NCc4nc5ccccc5[nH]4)c3)c3ccccc23)cc1,605,
O=C(OCc1cc(=O)n2nc(C3CC3)sc2n1)c1ccc(NC(=O)c2ccccc2Cl)cc1,59,
O=C(Nc1cc(C(=O)Nc2ccc(S(=O)(=O)O)cc2S(=O)(=O)O)cc(C(=O)Nc2ccc(S(=O)(=O)O)cc2S(=O)(=O)O)c1)Nc1cc(C(=O)Nc2ccc(S(=O)(=O)O)cc2S(=O)(=O)O)cc(C(=O)Nc2ccc(S(=O)(=O)O)cc2S(=O)(=O)O)c1,,8.91 µM (active) and 7.08 µM (active)
CN(C)c1cc(CNCC(C)(C)C)c(O)c2c1C[C@H]1C[C@H]3[C@H](N(C)C)C(=O)C(C(N)=O)=C(O)[C@@]3(O)C(=O)C1=C2O,,178 µM (active)
CCS(=O)(=O)c1cccc(C(=O)Nc2ccc(-c3nc4ccccc4s3)c(O)c2)c1,179,
O=C(Nc1ccc(C(=O)Nc2ccc(C(=O)Nc3ccc(S(=O)(=O)O)c4cc(S(=O)(=O)O)cc(S(=O)(=O)O)c34)cc2)cc1)Nc1ccc(C(=O)Nc2ccc(C(=O)Nc3ccc(S(=O)(=O)O)c4cc(S(=O)(=O)O)cc(S(=O)(=O)O)c34)cc2)cc1,,39.8 µM (active)
CC(=O)Nc1ccc(S(=O)(=O)O)c2cc(S(=O)(=O)O)c(N=Nc3ccc(N=Nc4ccc(S(=O)(=O)O)cc4)c4ccc(S(=O)(=O)O)cc34)c(O)c12,,22.4 µM (active)
